Measles CPE: compounds protecting cells from measles virus cytopathic effect, primary screen, measles RdRp inhibitor project, single point, MLSMR library, absorbance; protection (pct of control), % at 4 µM; Measles virus-infected cells, CPE protection; 1.5% of 140,000 active; in the data active = protection mostly above about 24%, no sharp cut-off; inactive = mostly below about 26%
CYP2C9 activ: human CYP2C9 activators, primary screen, biochemical, luminescence. Cytochrome P450 2C9 (Homo sapiens), P11712. recombinant CYP2C9, luciferin-H conversion; active compounds read high; factor 1 = untreated enzyme, 0 = blocked. activation factor at 5 µM. 1.4% of 96,000 active;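 active = activation factor of 2 or more for CYP2C9 at a 5 µM dose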;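 note: 0 = sulfaphenazole-blocked wells and 1 = vehicle-only wells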
CYP2C19 inh: blockers of cytochrome P450 2C19 activity – biochemical, luminescence, ADME assay, primary screen; P33261; CYP2C19 Supersomes, luciferin-H EGE luminescence, 30 min; inhibition, % at 5 µM; 21% of 96,000 active; AID 778, 2007;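 active = CYP2C19 inhibition above a set limit at 5 µM in the primary screen, cut at about 50% in these data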;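 note: plate controls were negative control wells for no effect and 2.5 mM tranylcypromine positive control for full effect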
Target sequence (P33261 whole entry, looked up): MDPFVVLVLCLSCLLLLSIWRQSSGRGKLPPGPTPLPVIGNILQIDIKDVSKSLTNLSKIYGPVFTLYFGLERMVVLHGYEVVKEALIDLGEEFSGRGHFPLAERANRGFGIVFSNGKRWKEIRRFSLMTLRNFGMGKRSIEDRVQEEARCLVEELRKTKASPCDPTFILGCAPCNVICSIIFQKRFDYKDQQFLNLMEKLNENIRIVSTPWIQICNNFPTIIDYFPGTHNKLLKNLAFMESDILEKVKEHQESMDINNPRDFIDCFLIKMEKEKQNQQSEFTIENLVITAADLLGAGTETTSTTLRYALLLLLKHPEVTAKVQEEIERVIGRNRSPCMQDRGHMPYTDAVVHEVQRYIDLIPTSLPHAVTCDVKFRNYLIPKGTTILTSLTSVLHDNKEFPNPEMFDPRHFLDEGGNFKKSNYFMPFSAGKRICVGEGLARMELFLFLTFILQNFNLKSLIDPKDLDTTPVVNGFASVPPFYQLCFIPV
CYP2C19 act: human CYP2C19 activators, primary screen, biochemical, luminescence; 96,000 tested, under 10 active; recombinant CYP2C19, luciferin-H EGE luminescence; active compounds read high; 0 = fully inhibited enzyme, 1 = untreated enzyme; activation factor at 5 µM;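 active = activation factor of at least 2 at 5 µM in the primary screen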;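 note: 0 = wells with 2.5 mM tranylcypromine and 1 = vehicle-only wells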
CYP2C9 inh: blockers of cytochrome P450 2C9 activity – biochemical, luminescence, ADME assay, primary screen | AID 777, 2007 | 20% of 96,000 active | inhibition, % at 5 µM | CYP2C9 Supersomes, luciferin-H conversion | P11712;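 active = blocking of liver enzyme CYP2C9 beyond about 50% at 5 µM, limit read from the data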
* = called active by the depositor. This is a sample that favours compounds with a hit; in the whole collection about 22% have one here.

Results for COc1cccc(N(C(=O)Cn2nnc3ccccc32)C(C(=O)NCc2ccco2)c2cccnc2)c1 (centres undefined) ?
Measles CPE: 2.4; CYP2C9 activ: 0.7; CYP2C19 inh: 78.6*; CYP2C19 act: 0.2; CYP2C9 inh: 32.0

Results for CCCn1c(-c2ccccc2)nc2c(=O)n(C)c(=O)[nH]c21 ?
Measles CPE: 2.6; CYP2C9 activ: 1; CYP2C19 inh: 4.5; CYP2C19 act: 1; CYP2C9 inh: -3.8

What do the screens show for `O=C(CCc1ccc(S(=O)(=O)N2CCOCC2)cc1)N/N=C/c1ccc(O)c(O)c1O`?
Measles CPE: 3.8

What do the screens show for `COc1ccc(S(=O)(=O)N2CCC(C(=O)N3CCCCCC3)CC2)cc1`?
Measles CPE: 7.6; CYP2C9 activ: 2.5*; CYP2C19 inh: 84.6*; CYP2C19 act: 0.2; CYP2C9 inh: -152.0

What do the screens show for `O=C(NC1CCCCCC1)C1CCN(S(=O)(=O)c2cccc3cccnc23)CC1`?
Measles CPE: 4.3; CYP2C9 activ: 3.9*; CYP2C19 inh: 47.3; CYP2C19 act: 0.5; CYP2C9 inh: -287.7

What do the screens show for `CC1=C(C(=O)Nc2ccc([N+](=O)[O-])cc2)C(c2cccc(C(F)(F)F)c2)NC(=S)N1c1ccccc1` (centres undefined)?
Measles CPE: 5.5; CYP2C9 activ: 0.1; CYP2C19 inh: 14.7; CYP2C19 act: 0.9; CYP2C9 inh: 89.2*

How did COc1ccc2cc3cc(C(=O)Nc4ccccc4N4CCN(C)CC4)oc3nc2c1 do in these assays?
Measles CPE: 3.6; CYP2C9 activ: 0.7; CYP2C19 inh: 61.2*; CYP2C19 act: 0.4; CYP2C9 inh: 25.6

How did COC(=O)c1cc(Cl)c(NC(=O)c2ccc(F)cc2)cc1OC do in these assays?
Measles CPE: 5.0

What do the screens show for `CCOC(=O)Cc1nnc(NC(=O)CC)s1`?
Measles CPE: 10.7; CYP2C9 activ: 1.1; CYP2C19 inh: -3.8; CYP2C19 act: 1; CYP2C9 inh: -5.8

What do the screens show for `COc1ccc(/C=N/NC(=O)c2[nH]ncc2Br)c(OC)c1`?
Measles CPE: 22.2; CYP2C9 activ: 2*; CYP2C19 inh: 36.3; CYP2C19 act: 0.6; CYP2C9 inh: -104.6

What do the screens show for `O=C(COC(=O)c1n[nH]c2ccccc12)NC(=O)NC12CC3CC(CC(C3)C1)C2`?
Measles CPE: 27.1; CYP2C9 activ: 1; CYP2C19 inh: 8.2; CYP2C19 act: 0.9; CYP2C9 inh: -1.3

Results for CN(c1ccc(C(=O)Nc2ccccc2Sc2ccccc2)cc1)S(C)(=O)=O ?
Measles CPE: 38.2; CYP2C9 activ: 0.5; CYP2C19 inh: 30.2; CYP2C19 act: 0.7; CYP2C9 inh: 46.5

Results for Fc1cccc(NC(=S)NCCN2CCOCC2)c1 ?
Measles CPE: 4.3

How did CC(NS(=O)(=O)c1ccccc1)C(c1cccs1)N1CCN(C)CC1 (centres undefined) do in these assays?
Measles CPE: 4.8; CYP2C9 activ: 1; CYP2C19 inh: 63.4*; CYP2C19 act: 0.4; CYP2C9 inh: 2.8

What do the screens show for `Cc1cc(C(=O)N2CCN(C(c3ccccc3)c3ccccc3)CC2)no1`?
Measles CPE: 3.8; CYP2C9 activ: 0.7; CYP2C19 inh: 42.5; CYP2C19 act: 0.6; CYP2C9 inh: 35.0

What do the screens show for `C/C(=N\Nc1nccnc1Cl)c1ccc([N+](=O)[O-])cc1`?
Measles CPE: 6.5; CYP2C9 activ: 0.9; CYP2C19 inh: 14.2; CYP2C19 act: 0.9; CYP2C9 inh: 10.2

Results for CC1(C)Cc2nc3sc4c(SCC(=O)NCc5ccccc5)ncnc4c3cc2CO1 ?
Measles CPE: 1.7; CYP2C9 activ: 0.3; CYP2C19 inh: 83.4*; CYP2C19 act: 0.2; CYP2C9 inh: 72.9*

How did O=C(CSc1nnc(-c2ccccn2)n1Cc1ccccc1)N1CCCC1 do in these assays?
Measles CPE: 9.8; CYP2C9 activ: 0.8; CYP2C19 inh: 13.0; CYP2C19 act: 0.9; CYP2C9 inh: 24.6

How did COc1ccc(-n2c(SCc3ccc(C#N)cc3)nnc2-c2ccccn2)cc1 do in these assays?
Measles CPE: 27.2; CYP2C9 activ: 1; CYP2C19 inh: 13.0; CYP2C19 act: 0.9; CYP2C9 inh: -4.5

What do the screens show for `CCC1Oc2ccc(C)cc2N(CC(=O)N(Cc2cccnc2)Cc2ccc(C)o2)C1=O` (centres undefined)?
Measles CPE: 7.3; CYP2C9 activ: 0.4; CYP2C19 inh: 71.8*; CYP2C19 act: 0.3; CYP2C9 inh: 62.7*

What do the screens show for `N/C(=N\OC(=O)CC1CCCCC1)c1ccccn1`?
Measles CPE: 10.3; CYP2C9 activ: 0.9; CYP2C19 inh: 24.0; CYP2C19 act: 0.8; CYP2C9 inh: 10.1

How did O=C(Cc1ccc(-n2c(=S)[nH]c3ccccc3c2=O)cc1)N1CCN(c2ccccc2)CC1 do in these assays?
Measles CPE: 3.8; CYP2C9 activ: 1; CYP2C19 inh: 55.0*; CYP2C19 act: 0.4; CYP2C9 inh: 4.5

How did COc1ccccc1N1CCN(CCc2n[nH]c(=S)n2-c2ccccc2)CC1 do in these assays?
Measles CPE: 1.9; CYP2C9 activ: 1.2; CYP2C19 inh: -21.4; CYP2C19 act: 1.2; CYP2C9 inh: -20.3

How did CCCCCCn1cc(C(=O)O)c(=O)c2ccccc21 do in these assays?
Measles CPE: 1.5; CYP2C9 activ: 0.9; CYP2C19 inh: 32.7; CYP2C19 act: 0.7; CYP2C9 inh: 8.5

Results for O=C(Nc1ccc2nc(-c3ccc(Br)o3)[nH]c2c1)c1ccco1 ?
Measles CPE: 8.2; CYP2C9 activ: 0.6; CYP2C19 inh: 24.8; CYP2C19 act: 0.8; CYP2C9 inh: 40.2

Results for Cc1cccc(-c2nc(CS(=O)CC(=O)NCc3cccs3)c(C)o2)c1 (centres undefined) ?
Measles CPE: 32.6; CYP2C9 activ: 0.4; CYP2C19 inh: 37.1; CYP2C19 act: 0.6; CYP2C9 inh: 60.2*

How did COc1ccc2oc(=O)c(-c3ccccc3C(=O)N3CCOCC3)cc2c1 do in these assays?
Measles CPE: 17.5

Results for CCOC(=O)COc1ccc(Oc2nc(C)cc(OC)n2)nn1 ?
Measles CPE: 5.4; CYP2C9 activ: 1.1; CYP2C19 inh: -7.2; CYP2C19 act: 1.1; CYP2C9 inh: -13.8

How did O=C(CCCCn1c(=O)[nH]c2ccccc2c1=O)NCCc1c[nH]c2ccccc12 do in these assays?
Measles CPE: 4.7

Results for COCCOC(=O)C1=C(C)NC(=O)N(C(C)=O)C1c1ccc(Cl)cc1 (centres undefined) ?
Measles CPE: 4.3; CYP2C9 activ: 0.3; CYP2C19 inh: 58.1*; CYP2C19 act: 0.4; CYP2C9 inh: 65.5*

What do the screens show for `CC(C)NC(=O)c1cc(C(=O)c2cc(Cl)ccc2O)coc1=N`?
Measles CPE: 20.2; CYP2C9 activ: 0.7; CYP2C19 inh: 68.9*; CYP2C19 act: 0.3; CYP2C9 inh: 33.9
